About 83,000 compounds went through this panel and 20% of them were active in at least one assay; those are over-represented in the sample as a whole.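 Activity criterion: percent growth below 10, measured after cells in 96-well plates were exposed to a single compound concentration for 48 hours.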 Activity calls are given as the source filed them.
What follows are molecules tested on PC-3 prostate (assay: NCI-60 one-dose screen, 48 h (100 = growth as untreated, 0 = no growth, -100 = all killed)). Conditions: 10 µM unless noted.
Procedure: Growth inhibition of the PC-3 human tumor cell line is measured as a screen for anti-cancer activity. Cells are grown in 96 well plates and exposed to the test compound for 48 hours. Compounds are tested at a single concentration, which is 10^-5 M for most compounds. The reported endpoint is percent growth (GI% or GIPRCNT), where numbers from 0 - 100% represent growth inhibition, and numbers from -100% - 0 represent cell death. For example, a value of 40 represents 60% growth inhibition. A value of 0 means no net growth occurred over the course of the experiment. A value of -40 indicates 40% of cells at the beginning of the experiment died by the end of the experiment. A value of -100 means all cells are dead at the end of the experiment.
NCI-60 Human Tumor Cell Lines Screen was performed using the standard one-dose NCI protocol, which is described in more detail at https://dtp.cancer.gov/discovery_development/nci-60/default.htm.
Compounds with GIPRCNT values below 10 were considered active. Activity score was based on GIPRCNT using the following formula: […]
Score is 0 for GIPRCNT values of 100 or above, 50 for GIPRCNT values of 0, and 100 for GIPRCNT values of -100.

Q: `c1ccc(CCN2CCCCC2Cc2ccccc2)cc1` (stereo not given) was tested. Which growth did it give?
A: The growth was 103% (inactive).

Q: `CCCCCCCC(=O)OCC/C=C/C1OC1C1OC(=O)/C=C\C=C\c2nc(oc2C)/C=C(/C)CCC2OC2C1OC(=O)NC(C)=O` (stereo not given) was tested. Which growth did it give?
A: Its growth is -3.27% (active).

Q: For `N#C[Se]CCCNS(=O)(=O)C1CC2C=CC1C2` (stereo not given), which growth is on record?
A: Its growth is -19.2% (active).

Q: With `O=[N+]([O-])c1ccc(/C=C/C=C/c2ccc(S(=O)(=O)F)cc2)c(Cl)c1` as the molecule, how does the growth read?
A: Its growth is 91.8% (inactive).

Q: With `CCC(CO)NC1CCCCC1` (stereo not given) as the molecule, how does the growth read?
A: The growth was 92.2% (inactive).

Q: With `CC(=O)[O][Hg][CH2]C1(C)COC(C)([CH2][Hg][O]C(C)=O)CO1` (stereo not given) as the molecule, how does the growth read?
A: The growth was 89.5% (inactive).

Q: For `COc1cc(N(CCCl)CCCl)ccc1C=Nc1ccccc1C(=O)O`, which growth is on record?
A: The growth was 90.3% (inactive).

Q: With `ClCCN(CCCl)c1nc(Cl)c(C2CC(c3ccc(Cl)cc3)=NN2c2cc(Cl)cc(Cl)c2)s1` (stereo not given) as the molecule, how does the growth read?
A: Its growth is 93.6% (inactive).

Q: `Cn1cnnc1[S-].[Au+].c1ccc([PH+](c2ccccc2)c2ccccc2)cc1` was tested. Which growth did it give?
A: The growth was 23.8% (inactive).

Q: For `O=C(O)C1(Br)CC12c1ccccc1-c1ccccc12` (stereo not given), which growth is on record?
A: Its growth is 100% (inactive).

Q: For `C=CCC1(CC)C(=O)NC(=S)NC1=O`, which growth is on record?
A: The growth was 96.8% (inactive).

Q: `CC(C)OC(=S)[S-].[Au+].c1ccc([PH+](c2ccccc2)c2ccccc2)cc1` was tested. Which growth did it give?
A: The growth was 42.9% (inactive).

Q: With `COc1ccc(C2=NN(c3ccccc3)C(c3sc(N(CCCl)CCCl)nc3Cl)C2)cc1` (stereo not given) as the molecule, how does the growth read?
A: The growth was 69.5% (inactive).

Q: How did the growth turn out when `COc1ccc(NP2(=O)OCC(C)(N)CO2)cc1` (stereo not given) was run?
A: Its growth is 84.5% (inactive).

Q: `CC(=O)N(C)C1=Nc2ccc(Cl)cc2C(c2ccccc2)=[N+]([O-])C1` was tested. Which growth did it give?
A: Its growth is 91% (inactive).

Q: Which growth does the source give for `O=S(=O)(F)c1ncnc2nc[nH]c12` here?
A: The growth was 93.7% (inactive).

Q: How did the growth turn out when `CC[C@]12C=CCN3CC[C@@]4(c5ccc(OC)cc5N(C)[C@H]4[C@@](O)(C(=O)OC)[C@@H]1OC(=O)CCCN1CCN(CCCC(=O)O[C@@H]4[C@]5(CC)C=CCN6CC[C@@]7(c8ccc(OC)cc8N(C)[C@H]7[C@@]4(O)C(=O)OC)[C@@H]65)CC1)[C@@H]32` was run?
A: Its growth is -80.3% (active).

Q: `Cc1cc(NC(=O)CCc2ccc(N3C(N)=NC(N)=NC3(C)C)cc2)ccc1S(=O)(=O)F` was tested. Which growth did it give?
A: Its growth is -23.4% (active).

Q: `CC12CCC(=O)C=C1C(O)CC1C2CCC2(C)C(O)CCC12` (stereo not given) was tested. Which growth did it give?
A: Its growth is 95% (inactive).

Q: `O=S(=O)(O)c1ccc(-c2ccc([As](=O)(O)O)cc2)cc1` was tested. Which growth did it give?
A: The growth was 98% (inactive).

Q: For `O=c1cc[nH]c(=O)o1`, which growth is on record?
A: Its growth is 98% (inactive).

Q: With `CC(/C=N/N=C(N)N)=N\N=C(N)N` as the molecule, how does the growth read?
A: Its growth is 101% (inactive).

Q: For `[Br][Pb]([c]1ccccc1)([c]1ccccc1)[c]1ccccc1`, which growth is on record?
A: The growth was -80.6% (active).

Q: `CC1(C)N=C(N)N=C(N)N1c1ccc(CNC(=O)Nc2ccc(S(=O)(=O)F)c(Cl)c2)c(Cl)c1` was tested. Which growth did it give?
A: Its growth is 4.03% (active).

Q: Which growth does the source give for `CSc1ccccc1NP1(=O)OCC(C)([N+](=O)[O-])CO1` (stereo not given) here?
A: Its growth is 98% (inactive).

Q: How did the growth turn out when `c1ccc([As]=[As]c2ccccc2)cc1` (stereo not given) was run?
A: The growth was -22.9% (active).

Q: `C[CH2][Pb]([CH2]C)([CH2]C)[O]C(=O)c1ccc(N)cc1` was tested. Which growth did it give?
A: The growth was 57.5% (inactive).

Q: With `O=[N+]([O-])c1ccc(F)c([N+](=O)[O-])c1F` as the molecule, how does the growth read?
A: The growth was 89.3% (inactive).

Q: Which growth does the source give for `O=C(NCc1ccc([N+](=O)[O-])cc1)Nc1ccc(S(=O)(=O)F)cc1` here?
A: The growth was 74.6% (inactive).

Q: With `NC(Cc1ccc(O)cc1)C(=O)N/N=C/c1ccc(N(CCCl)CCCl)cc1` (stereo not given) as the molecule, how does the growth read?
A: The growth was 56% (inactive).

Q: Which growth does the source give for `COC(=O)C[Se]C(=O)c1ccccc1OC(C)=O` here?
A: Its growth is 77.7% (inactive).

Q: `CC1=C(SCCC(=O)OCC(=O)NCCC[Te]c2ccccc2)C(=O)c2ccccc2C1=O` was tested. Which growth did it give?
A: The growth was -9.1% (active).

Q: Which growth does the source give for `O1[As]2O[As]3O[As]1O[As](O2)O3` here?
A: Its growth is 10.7% (inactive).

Q: For `COC1=CC(=O)OC(CCc2ccc3c(c2)OCO3)C1` (stereo not given), which growth is on record?
A: Its growth is 106% (inactive).

Q: Which growth does the source give for `C1CNC2CCCC2C1` (stereo not given) here?
A: Its growth is 101% (inactive).

Q: With `CC(C)CCC1(CCO)C(=O)NC(=S)NC1=O` as the molecule, how does the growth read?
A: Its growth is 87.8% (inactive).

Q: `COc1ccc(C(=O)c2ccc([As]=O)cc2)cc1` (stereo not given) was tested. Which growth did it give?
A: The growth was -86.3% (active).

Q: With `CCOCC1(CCc2ccccc2)C(=O)NC(=S)NC1=O` as the molecule, how does the growth read?
A: Its growth is 104% (inactive).

Q: `O=[N+]([O-])c1ccccc1N1CCNCC1` was tested. Which growth did it give?
A: Its growth is 103% (inactive).

Q: With `COc1cc[c]([Hg][Cl])cc1` as the molecule, how does the growth read?
A: Its growth is 77.6% (inactive).

— PubChem BioAssay (NCI)
